A549 viability: Nrf2 qHTS screen for inhibitors: counterscreen for cytotoxicity; A549 ARE-Fluc cells, CellTiter-Fluor viability, 18-24 h; Potency, µM (doses to about 46 µM), without a hit: top-dose activity change, negative = cytotoxicity, actives largely listed as inhibitors; 0.16% of 390,000 active; also: potency is read from the fitted curve at half-maximal effect
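Cytotoxicity counterscreen: CellTiter-Fluor fluorescence was measured in A549 ARE_Fluc cells after 18-24 h of compound exposure in a concentration series. The subsequent BugLite luminescent read reports ARE-luciferase activity.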
Giardia killer: Small Molecules that selectively kill Giardia lamblia: qHTS | Giardia lamblia trophozoite viability | AID 540267, 2011 | 0.15% of 340,000 active | activity change, % at 7.66 µM, hits read low; in the data active = activity change below about -80%; inconclusive = between about -30% and that limit;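 also: parasites exposed to compound for two days anaerobically before the ATP read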
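Compounds were tested on trophozoites seeded at 100 cells/well and held 48 hrs at 37 deg C anaerobically. An ATP-based luminescent kit measured the remaining live cells.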
KB-V1 cytotox: qHTS assay for MDR1-selective chemotherapeutics: Primary screen using the drug-selected MDR subline cells KB-V1. KB-V1 MDR cells viability, CellTiter-Glo, 72 h. 3.4% of 400,000 active. Potency, µM (top dose mostly 46.1 µM), actives largely listed as cytotoxic; also: potency is read from the fitted curve at half-maximal effect; nearly all actives have a fitted effect of over 60% in size
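Drug-selected KB-V1 cells, grown in DMEM lacking phenol red with 10% FBS, receive compound titrations; after three days at 37 degrees C, surviving cell ATP is quantified by CellTiter-Glo luminescence and responses normalized and curve-fitted.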
KB-3-1 cytotox: qHTS assay for MDR1-selective chemotherapeutics: Primary screen using the parental adenocarcinoma cell KB-3-1; Potency, µM (highest dose often 46.1 µM), most hits filed as cytotoxic; 1.4% of 400,000 active; AID 1347075, 2019; KB-3-1 viability, CellTiter-Glo ATP luminescence, 72 h; also: potency is read from the fitted curve at half-maximal effect; nearly all actives have a fitted effect of over 60% in size
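72 h, 37 °C compound treatment of KB-3-1 parental cells; CellTiter-Glo added, 10 min, luminescence read. Data corrected against DMSO-only plates and normalized before curve fitting.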
Nrf2 inh: Nrf2 qHTS screen for inhibitors; A549 ARE-Fluc reporter, luciferase luminescence, 18-24 h; 2.1% of 360,000 active; AID 504444, 2011; Potency, µM (top dose mostly 46 µM), without a hit: at the top dose activity change, negative = inhibition, usual class: inhibitors; also: potency is read from the fitted curve at half-maximal effect; nearly all actives have a fitted effect of over 60% in size
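Quantitative HTS in A549 cells stably bearing an antioxidant response element-firefly luciferase construct. Inhibition of Nrf2-driven transcription was scored by luminescence after 18-24 h of compound exposure at 37 °C.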
PI4K2A inh: qHTS for small molecular inhibitors of PI4K2A; purified PI4K2A, ADP-Glo luminescence, 1 h; active compounds read low; activity change, negative = inhibition, % at 76.9 µM; 0.13% of 420,000 active; AID 1346378, 2018; in the data active = activity change below about -50%; inconclusive = mostly about -30% to -49%;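 also: -100% = wells without enzyme as full effect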
Target sequence (Q9BTU6 whole entry, looked up): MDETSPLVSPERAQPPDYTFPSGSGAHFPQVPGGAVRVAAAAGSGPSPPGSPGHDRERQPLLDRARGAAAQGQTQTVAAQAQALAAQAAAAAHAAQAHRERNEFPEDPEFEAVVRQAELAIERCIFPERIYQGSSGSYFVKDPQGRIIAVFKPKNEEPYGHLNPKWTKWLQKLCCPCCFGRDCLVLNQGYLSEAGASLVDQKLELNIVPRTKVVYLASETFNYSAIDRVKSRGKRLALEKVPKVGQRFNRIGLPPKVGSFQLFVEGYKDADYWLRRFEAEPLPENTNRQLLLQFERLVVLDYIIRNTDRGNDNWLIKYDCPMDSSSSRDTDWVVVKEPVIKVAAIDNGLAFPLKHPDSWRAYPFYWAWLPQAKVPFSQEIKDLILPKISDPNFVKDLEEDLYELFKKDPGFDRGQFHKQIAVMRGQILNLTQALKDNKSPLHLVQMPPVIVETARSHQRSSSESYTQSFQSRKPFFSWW
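ADP-Glo luminescence measured ADP generated by PI4K2A enzyme (4 ug/mL before mixing) with 1.2 mM PI substrate (pre-mix) and 300 microM ATP (pre-mix). Tris pH7.5 buffer with MgCl2, Triton X-100; 1 h reaction at ambient temperature.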
Numbers without * were called inactive; i = inactive; ? = inconclusive; / = no result shown; [ ] = another dose, or the depositor's remark. In the library only some 5.7% were active in any assay of this set; here they are far more common. Unless noted, calls follow the shape of the dose curve; as a rule, active = well fitted curve in the direction sought with a large enough effect; inconclusive = small, poorly fitted or top-dose-only effect, or another doubt; inactive = no such curve, though single readings can be large; an effect the other way counts as inactive or inconclusive. Unless noted, % is scaled to controls: 0 for no effect and ±100 for the full control effect.

SMILES	A549 viability	Giardia killer	KB-V1 cytotox	KB-3-1 cytotox	Nrf2 inh	PI4K2A inh
CC1(C)OC(=O)C2(Cc3ccccc3N3CCCC32)C(=O)O1 (configuration not stated)	?	-11.0	/	/	2.6%	/
Cc1ccc(/C=C2/CCc3c([nH]c4ccccc34)C2=O)cc1	15.6%	1.8	i	i	?	-3.4
COC(=O)c1cc(C)ccc1/C=C1/Cc2c(C)cc(C)cc2C1=O	-1.8%	-21.2	16.4µM*	i	6.0%	-1.0
CC(=O)Nc1ccc(/C=N/Nc2nc3ccccc3[nH]2)cc1	-8.0%	?	i	23.1µM*	?	-3.8
O=C(Nc1ccccc1)Nc1cc(OCC(F)(F)F)cc(OCC(F)(F)F)c1	?	10.1	16.4µM*	?	?	1.3
Cc1cccc(-n2nc([N+](=O)[O-])c(=NC3CCN(Cc4ccccc4)CC3)n2O)c1	?	-84.4*	i	i	26.7%	2.1
CCOC(=O)c1cccc(NC(=O)c2cc3ccccn3n2)c1	1.5%	/	i	i	?	-2.9
Cc1ccc(CCNC(=O)c2ccc3c(=O)n(-c4ccccc4)c(=O)[nH]c3c2)cc1	-23.4%	/	?	i	-0.7%[9.27 µM]	1.1
COc1ccc(-c2nn3c(-c4cc(-c5ccccc5)n[nH]4)nnc3s2)cc1OC	5.3%	-18.2	i	i	1.3%	/
COc1cccc(C(C)=C2SC(=S)NC2=O)c1	-12.0%	17.7	20.6µM*	i	2.4%	4.9
COC(=O)c1ccc(CNC(=O)Cn2cnc3c(SC)nc(N)nc32)cc1	1.8%	?	i	?	23.1µM*	2.4
Nc1ccc(C(=O)N2CC3CC(CN(Cc4ccccc4)C3)C2)cc1	/	/	/	/	/	0.7
COc1ccc(C(=O)Nc2ccc(NC(=O)c3cccs3)cc2)cc1OC	2.2%	/	i	i	-7.9%	?
CC(C)CCCCCCNC(=S)Nc1ccc(S(=O)(=O)N2CCOCC2)cc1	?	6.8	8.2µM*	?	?	0.6
CCCC(=O)OC12CCCN(C1)/C(=C/c1cccc(N(C)C)c1)C2 (configuration not stated)	/	/	/	/	/	3.4
COc1ccc(C(=O)NCc2ccc3c(c2)CCN3C(=O)c2ccc(C)cc2)cc1	-23.6%	/	/	/	/	1.0
COc1ccc2c(c1)CO[C@H]([C@H](O)CO)[C@H]2/C=C/c1ccccc1	/	/	/	/	/	1.1
CCc1nnc(NC(=O)CSc2nccn2-c2cc(C)cc(C)c2)s1	3.2%	-18.1	i	18.4µM*	?	-1.2
S=C(NCCSCc1ccc(Cl)cc1Cl)Nc1ccccc1	-10.6%	12.2	?	?	?	7.3
COc1ccc(CNC(=O)CCn2c(=O)oc3ccccc32)cc1	-2.8%	-25.0	i	i	4.9%	3.5
O=C(Nc1nnc(-c2ccccc2Cl)o1)c1ccco1	1.7%	9.9	16.4µM*	i	/	1.2
CC(=O)Nc1cccc(S(=O)(=O)Nc2ccc(C)c(C)c2)c1	-0.6%	/	/	/	?	/
CCOC(=O)C1=NOC(C(=O)NCc2ccccc2)(C(=O)c2ccc(OC)cc2)C1 (configuration not stated)	/	/	/	/	/	-0.4
COC1CCCN(C(=O)c2ccc3oc(Cc4ccc(Cl)cc4)nc3c2)C1 (configuration not stated)	-2.2%	30.1	2.59µM*	i	0.7%	-2.8
COc1ccc(S(=O)(=O)N2CCN(c3nc(-c4cccs4)nc4ccccc34)CC2)cc1OC	3.4%	1.8	i	?	?	/
SMILES	A549 viability	Giardia killer	KB-V1 cytotox	KB-3-1 cytotox	Nrf2 inh	PI4K2A inh
COc1cc(/C=C/C2=NNC(=O)CC2)cc(OC)c1OC	-0.7%	-7.1	?	0.517µM*	6.8%	3.9
Cc1ccc2nc(-c3ccc(NS(C)(=O)=O)cc3)cc(-c3ccccc3)c2c1	-6.2%	?	i	i	/	3.6
C[C@]12CC[C@@H]3c4ccc(O)cc4CC[C@H]3[C@@H]1CC[C@@H]2O	-6.6%	-2.0	?	i	-27.8%	-0.5
COc1cc(OC)cc(C(=O)N[C@H](C(=O)NC2=NCCS2)C(C)C)c1	-0.2%	-3.5	11.6µM*	i	7.6%	0.8
C=CCN1C(=O)[C@@H](CC(=O)NCc2ccc(C)o2)[C@]2(C(=O)OCC)CCCCC/C=C/12	/	/	/	/	/	-4.3
CCCCc1nc(NCCNC(=O)c2ccccc2)c(C#N)c2c1CSC(C)(C)C2	?	-2.8	?	i	/	-13.3
CCn1c(SCC(=O)N2CCN(c3ccc(F)cc3)CC2)nnc1-c1ccncc1	-4.7%	7.0	18.4µM*	i	?	-1.2
CCOc1ccc(NC(=O)c2cc3ccccc3cc2O)cc1	-5.1%	-5.2	i	i	20.0%	-1.9
COc1ccc(S(=O)(=O)N/N=C\c2ccc3c(c2)OCO3)c(OC)c1	-6.7%	-14.2	/	/	10.3µM*	-2.1
CC(=NNC(=S)N(Cc1ccccn1)Cc1ccccn1)c1cnccn1	?	14.8	13µM*	?	?	-14.8
COc1ccc(Nc2nc3ccccc3n3cnnc23)cc1	-14.2%	-1.0	13µM*	i	?	?
CC(C)c1ccc(/C=C/C2=NNC(=O)CC2)cc1	-1.9%	1.1	0.184µM*	0.731µM*	?	-5.3
CCCCC1C(=O)N(c2ccccc2)N(c2ccc(O)cc2)C1=O (configuration not stated)	?	-1.2	i	i	25.9µM*	0.3
CCn1c(SCC(=O)Nc2nc3ccc(OC)cc3s2)nc2c1c(=O)n(C)c(=O)n2C	3.1%	10.2	2.06µM*	i	/	-3.4
CCOC(=O)C1=NOC(C(C)=O)(C(=O)Nc2cc(C)cc(C)c2)C1 (configuration not stated)	/	/	/	/	/	0.1
CCCNC(=S)Nc1ccc(Oc2ccccc2)cc1	-17.5%	3.0	18.4µM*	?	?	5.0
COc1ccc(NC(=O)CCC(=O)Nc2ccc3nc(N4CCOCC4)cc(C)c3c2)c(OC)c1	-8.7%	-22.8	i	i	-1.8%	0.8
O=C(N/N=C/c1sc2ccccc2c1O)c1ccccc1	?	-11.7	?	i	?	-1.4
Cc1nc(C)c(-c2csc(Nc3cccnc3)n2)s1	6.6%	-10.9	3.26µM*	i	/	3.0

From PubChem
